Assay outcomes (PubChem)
Hits are enriched below; roughly 2.1% of the tested compounds scored in any of these assays.
Ecoli rRNA inh = reduced GFP signal of wild-type E. coli, primary screen, bacterial rRNA inhibitor project, GFP/RFP fluorescence, OD600, single point; E. coli WT GFP vs humanized-ribosome RFP mutants, 24 h; stronger effect = lower value; DMSO median 0, no signal -100; GFP signal change (wild-type ribosome), % (test concentration not listed); AID 720706, 2013; 350,000 tested, 1.6% active;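 active = significant combined selectivity score with lowered wild-type GFP, culture density cut under 30%, mutant RFP and density less affected; inactive = any of these conditions unmet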
F508del corr = F508del CFTR correction, initial screen, CFBE line, single point; 350,000 tested, 0.36% active; activity (quench increase), % at 7.58 µM; CFBE cells, YFP halide quenching; stimulated with forskolin plus potentiator P3; % fluorescence drop versus neutral controls; AID 720511, 2013;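 active = mean added fluorescence quench of at least 8% versus neutral control, with both replicates also reaching 8%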;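 also: cells transiently co-express mutant CFTR-F508del with the halide-sensitive YFP; corrector assay measuring rescue of mutant channel to the surface after 24 h compound exposure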
PvdQ acylase = P. aeruginosa PvdQ acylase inhibitors, primary screen, biochemical, fluorescence, plate reader and imaging, single point; inhibition, % at 10 µM; 340,000 tested, 0.063% active; purified PvdQ acylase; in the data active = inhibition above about 30%, passing the limit was not always enough;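 also: 0% = vehicle neutral wells and 100% = reference inhibitor wells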
ARNT-TACC3 inh = disruptors of ARNT/TACC3 protein interaction, primary screen, biochemical, AlphaScreen, single concentration; Transforming acidic coiled-coil-containing protein 3 (Homo sapiens), Q9Y6A5; AlphaScreen His-ARNT PAS-B/GST-TACC3 binding, luminescence; TACC3 fragment carries E629A point mutation; inhibition, % at 9.99 µM; 390,000 tested, 0.66% active;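 active = mean inhibition of replicates at least 50% and at least half of replicates each reaching 50%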;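 also: 0% = complete ARNT plus TACC3 wells and 100% = ARNT alone without TACC3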
ERAP1 HTS inh = human ERAP1 aminopeptidase inhibitors, primary screen, biochemical, single point, plate reader. Endoplasmic reticulum aminopeptidase 1 (Homo sapiens), Q9NZ08. recombinant ERAP1, Leu-AMC fluorescence, 60 min. inhibition, % at 10.7 µM. 340,000 tested, 0.15% active. AID 652197, 2013;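 active = mean replicate inhibition of at least 30%, or all replicates individually reaching that 30% level; inactive = mean below 30% and not every replicate reaching it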;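 also: 0% = neutral control wells and 100% = L-leucinethiol positive control wells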
Target sequence (Q9NZ08 whole entry, looked up): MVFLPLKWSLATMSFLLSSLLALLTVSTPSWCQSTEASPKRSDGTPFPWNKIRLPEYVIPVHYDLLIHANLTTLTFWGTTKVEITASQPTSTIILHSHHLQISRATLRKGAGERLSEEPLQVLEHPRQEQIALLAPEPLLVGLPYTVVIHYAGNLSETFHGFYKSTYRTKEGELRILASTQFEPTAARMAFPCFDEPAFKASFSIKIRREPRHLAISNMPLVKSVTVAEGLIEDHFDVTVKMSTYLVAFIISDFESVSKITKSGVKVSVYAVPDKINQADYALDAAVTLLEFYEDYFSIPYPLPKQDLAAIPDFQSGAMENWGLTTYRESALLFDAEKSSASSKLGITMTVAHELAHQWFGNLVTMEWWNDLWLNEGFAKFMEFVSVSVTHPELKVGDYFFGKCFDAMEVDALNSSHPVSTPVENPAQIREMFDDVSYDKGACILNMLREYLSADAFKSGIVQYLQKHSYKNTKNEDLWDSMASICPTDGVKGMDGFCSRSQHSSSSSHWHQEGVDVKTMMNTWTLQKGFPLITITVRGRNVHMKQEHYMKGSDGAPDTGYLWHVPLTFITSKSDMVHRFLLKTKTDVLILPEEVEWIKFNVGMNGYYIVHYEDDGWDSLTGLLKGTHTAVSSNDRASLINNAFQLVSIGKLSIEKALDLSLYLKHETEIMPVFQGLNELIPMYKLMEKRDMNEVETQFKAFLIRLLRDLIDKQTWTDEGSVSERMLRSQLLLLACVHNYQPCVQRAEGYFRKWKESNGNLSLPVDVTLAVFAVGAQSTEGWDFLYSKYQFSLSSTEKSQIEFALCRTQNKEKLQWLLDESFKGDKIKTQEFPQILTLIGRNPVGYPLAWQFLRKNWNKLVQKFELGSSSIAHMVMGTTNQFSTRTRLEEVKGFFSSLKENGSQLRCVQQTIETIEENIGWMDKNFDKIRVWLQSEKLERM
ARNT Alpha ctr = AlphaScreen signal interference compounds, dose response, artefact control for ARNT-TACC3 interaction inhibitor project, biochemical, luminescence, cherry-pick. 1,200 tested, 50% active. His-ARNT PASB-GST AlphaScreen artifact counter-screen. AC50, µM (titrated, usually from 68 µM), without a hit: at the top dose activity change, negative = signal decrease. AID 651705, 2012. shares compounds with ARNT-TACC3 inh;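 active = every separate test run was called active for a drop in luminescence, with AC50 within twice the top valid dose, actives reach about 71 µM in these data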
* = called active by the depositor; · = no result given.

SMILES | Ecoli rRNA inh | F508del corr | PvdQ acylase | ARNT-TACC3 inh | ERAP1 HTS inh | ARNT Alpha ctr
COc1cc(OC)cc(C(=O)OCC(=O)Nc2nnc(-c3ccccc3)o2)c1 | 19 | 0 | -19 | 5 | -1 | ·
CN1CCN(S(=O)(=O)c2cccc(C(=O)Nc3sccc3C(N)=O)c2)CC1 | -11 | 1 | 2 | 46* | 2 | 44µM*
CO[C@@H]1CN(C)C(=O)c2ccc(NS(C)(=O)=O)cc2OC[C@H](C)N(C)C[C@@H]1C | 0 | 2 | · | 11 | -1 | ·
COc1cc2c(c(OC)c1OC)C(c1ccc(O)cc1)CC(=O)O2 (stereo not given) | -3 | -1 | -15 | 21 | · | ·
CNC(=O)/C(C#N)=C\c1ccc(CNS(=O)(=O)c2ccccc2)o1 | · | · | 12 | 3 | · | ·
CCCC(=O)NC(c1ccco1)c1cc([N+](=O)[O-])c2cccnc2c1O (stereo not given) | -45 | -2 | 13 | 59* | 1 | 30µM*
N#C[C@H]1[C@@H](c2ccccc2)[C@H](CO)N1S(=O)(=O)Cc1ccccc1 | -2 | 2 | · | 31 | -3 | ·
CCCCCc1cc(=O)oc2c(C(CCN3CCCC3)c3ccc(N(C)C)cc3)c(OC)cc(OC)c12 (stereo not given) | -46 | 2 | 2 | 51* | 0 | 9.6µM*
COc1ccc(-c2oc3cc(O)c(OC)c(O)c3c(=O)c2OC)cc1O | -30 | 3 | -4 | 56* | 12 | -37%
C=CCSc1nnc(-c2cccc3ccccc23)o1 | -1 | 1 | 11 | 57* | 0 | 34µM*
CCOc1cc(C(=O)NC2CC(C)(C)NC(C)(C)C2)cc(OCC)c1OCC | 20 | 3 | 8 | 53* | -1 | -2%
CC(=O)N(C)C[C@@H]1Oc2ncc(C#Cc3ccccc3)cc2C(=O)N([C@H](C)CO)C[C@H]1C | -1 | 2 | · | -7 | 0 | ·
COc1ccc(S(=O)(=O)Nc2cccc3c2O[C@@H](CN(C)Cc2ccc(C(F)(F)F)cc2)[C@@H](C)CN([C@@H](C)CO)C3=O)cc1 | -5 | -2 | · | -6 | 1 | ·
O=Nc1ccc(O)c2ncccc12 | 8 | 16* | 0 | 57* | · | 69µM*
O=C(CSc1n[nH]c(=O)[nH]c1=O)N/N=C/c1ccccc1O | · | · | 3 | 52* | · | -27%
O=c1ccn(C2CC(O)C(COC(c3ccccc3)(c3ccccc3)c3ccccc3)O2)c(=O)[nH]1 (stereo not given) | -13 | 1 | · | · | -2 | ·
C=CCn1c(Cc2csc(N)n2)nnc1SCC(=O)Nc1ccc(C(=O)OCC)cc1 | · | · | -10 | 61* | · | -30%
Cc1ccc(S(=O)(=O)CCc2nnc(NC(=O)c3ccccn3)s2)cc1 | · | · | -8 | 73* | · | 34µM*
Cc1ccc(S(=O)(=O)NC(=O)c2cc(C)n(CCCn3ccnc3)c2C)cc1 | · | · | -11 | 53* | · | -3%
Nc1ccccc1Sc1ccc(C(=O)c2ccccc2C(=O)O)cc1[N+](=O)[O-] | -1 | 0 | -3 | 3 | · | ·
Cc1cccc(NC(=S)Nc2cccc3ccccc23)c1 | -2 | 0 | -17 | 10 | 0 | ·
CN1CCN(S(=O)(=O)c2cccc(C(=O)Nc3cc(C(N)=O)cc(C(N)=O)c3)c2)CC1 | 13 | 2 | -6 | 40 | -5 | ·
O=c1cc(CSc2ccc(Cl)cc2)nc(-c2ccccn2)[nH]1 | -57 | 7 | -14 | 61* | -2 | 53µM*
Cc1nc2ccccc2c(=O)n1/N=C/c1ccc(O)c(O)c1O | 23 | 5 | -2 | 52* | 1 | -12%
O=C(C[C@H]1CC[C@H]2[C@@H](COC[C@H](O)CN2S(=O)(=O)c2ccccc2)O1)NCCN1CCCC1 | 8 | 0 | · | · | -2 | ·
O=C(C[C@H]1C[C@@H]2c3cc(NC(=O)Cc4ccncc4)ccc3O[C@@H]2[C@H](CO)O1)NCCN1CCCCC1 | 1 | 1 | · | 7 | -1 | ·
N#C/C(C(N)=O)=C1/SC(Cc2ccc(F)cc2)C(=O)N1c1ccccc1 (stereo not given) | -6 | 0 | -16 | -4 | -1 | ·
